# Measurements: ChEMBL document CHEMBL3433997, “St. Jude Leishmania screening dataset” (2016)
# Legend:
# Assay type in all cases: functional
# [1] = target: Solute carrier family 2, facilitated glucose transporter member 1 (Homo sapiens) (UniProt P11166); test: ST_JUDE_LEISH: Cytotoxicity at 2uM final concentration against transgenic Leishmania Mexicana promastigotes LmGLUT1 that are glucose transport deficient and complemented with the human glucose transporter GLUT1. Activity is measured by DNA content using SYBR green in vitro
# [2] = target: Hexose transporter 1 (Plasmodium falciparum) (UniProt O97467); test: ST_JUDE_LEISH: Cytotoxicity at 2uM final concentration against transgenic Leishmania Mexicana promastigotes LmPfHT that are glucose transport deficient and complemented with the Plasmodium falciparum hexose transporter. Activity is measured by DNA content using SYBR green in vitro
# [3] = target: Glucose transporter (Leishmania mexicana) (UniProt O61059); test: ST_JUDE_LEISH: Cytotoxicity at 2uM final concentration against transgenic Leishmania Mexicana promastigotes LmGT2 that are glucose transport deficient and complemented with the L. Mexicana glucose transporter 2. Activity is measured by DNA content using SYBR green in vitro
# Solute carrier family 2, facilitated glucose transporter member 1 (Homo sapiens), sequence (P11166 whole entry): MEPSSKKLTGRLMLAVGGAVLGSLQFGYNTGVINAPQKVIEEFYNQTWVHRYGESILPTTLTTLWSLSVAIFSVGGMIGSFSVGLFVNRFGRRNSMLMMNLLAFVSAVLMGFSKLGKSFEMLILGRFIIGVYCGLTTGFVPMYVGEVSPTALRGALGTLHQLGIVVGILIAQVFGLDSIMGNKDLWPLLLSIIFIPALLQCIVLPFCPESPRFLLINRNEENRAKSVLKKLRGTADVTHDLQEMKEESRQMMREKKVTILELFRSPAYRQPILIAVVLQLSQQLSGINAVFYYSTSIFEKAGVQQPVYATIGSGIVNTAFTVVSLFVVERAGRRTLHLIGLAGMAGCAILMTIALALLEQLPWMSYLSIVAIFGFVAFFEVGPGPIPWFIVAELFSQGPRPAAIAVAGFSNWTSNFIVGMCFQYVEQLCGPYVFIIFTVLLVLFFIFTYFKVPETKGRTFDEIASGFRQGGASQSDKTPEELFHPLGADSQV
SMILES,inhibition [1],inhibition [2],inhibition [3]
Cc1cccc2nc(-c3cccc(-c4cccc(NC(=O)c5cccnc5)c4)c3)[nH]c12,2.26%,-0.15%,-3.86%
COc1cc(C)nc2ccc(NC(=O)Nc3ccc4nc(C)cc(OC)c4c3)cc12,8.47%,6.65%,8.59%
CS(=O)(=O)CCNCc1ccc(-c2ccc3c(Nc4ccc(Cl)cc4F)ccnc3c2)o1,2.59%,3.39%,4.36%
CCc1ccccc1N1CCN(CCCC(=O)c2ccc(NC(=O)c3ccc(Cl)cc3)cc2)CC1,3.6%,3.75%,4.09%
Cn1nccc1C(=O)NCCNCc1cccc(-c2ccc(-c3nc4cc(C(F)(F)F)ccc4[nH]3)cc2)c1,-3.3%,-1.43%,-2.04%
O=c1cc(NCCCNCc2cc(C(F)(F)F)ccc2Cl)[nH]c2ccccc12,-0.91%,0.29%,-1.57%
CCCCOc1cc2c(cc1OCC)C(C=Cc1ccc(Cl)cc1Cl)=NCC2,15.5%,27.9%,10.2%
COc1cccc(CN(C(=O)Nc2ccccc2F)[C@H]2C[C@H]3C(=O)Nc4cc(F)ccc4C(=O)N3C2)c1,4.68%,4.97%,5.37%
Cc1ccc(Cn2nc(Cl)c(N3CCCNCC3)cc2=O)cc1NC(=O)Nc1ccc(-c2ccccc2)cc1,-1.89%,1.72%,-1.28%
O=C(COc1ccc(F)cc1)NC1CCN(c2ccnc3cc(Cl)ccc23)C1 (stereo unspecified),7.22%,6.11%,6.88%
CCOC(=O)CCCCCNC[C@H](O)c1ccccc1,-1.32%,-0.8%,-2.14%
CN(C)c1ccc(C=CC(=O)NC(=O)c2ccccc2O)cc1,3.19%,2.19%,1.56%
CCCn1c(O)nnc1SCC(=O)Nc1cc(Cl)ccc1Cl,-1.37%,-0.49%,-0.21%
Cc1ccc(Cn2ncc(N3CCC(N)CC3)c(Cl)c2=O)cc1NC(=O)Nc1ccc(-c2ccccc2)cc1,14.2%,12.3%,11.9%
O=C(Nc1nc(-c2cc(F)ccc2F)cs1)c1cncc(Br)c1,4.6%,1.79%,1.42%
COc1ccc(Nc2nc(NCc3cccc(NS(C)(=O)=O)c3)cc(-c3ccc(OC)cc3)n2)cc1,4.4%,5.23%,1.09%
O=C(O)c1ccc2c(c1)N(C(=O)CNCc1ccc(F)cc1)CC(=O)N2CCCc1ccccc1,-4.22%,-1.82%,-2.25%
COc1ccc2c(c1C1CCN(CCCCNC(=O)c3ccc(NC(=O)c4ccc(Cl)cc4)cc3)CC1)CCCC2,-1.16%,-1.03%,-1.07%
CCCN(CCCCCCN(CCC)CCc1ccc(O)c(O)c1)CCc1ccc(O)cc1,9.55%,12%,10.8%
COc1cccc(CCNCc2ccc(-c3cccc(CNC4CCCC4)c3)cc2)c1,7.38%,5.19%,3.02%
CN1CCN(c2ccc(Nc3c(C(N)=O)cnc4cc(-c5ccoc5)ccc34)cc2C(F)(F)F)CC1,2.31%,2.21%,2.01%
CCCNc1ccc(-c2cc(C(N)=O)c3[nH]cc(C4CCN(S(=O)(=O)CC)CC4)c3c2)cn1,3.86%,6.54%,3.64%
Cc1[nH]c(C)c(-c2ccc(C#Cc3ccc(F)cc3F)cc2)c(=O)c1Br,-0.29%,1.21%,0.22%
Cc1ccc(Cn2nc(N3CCNCC3)ccc2=O)cc1NC(=O)Nc1ccc(-c2ccccc2)cc1,1.5%,2.27%,-1.04%
COc1ccc(CNC2CCN(C)CC2)cc1-c1ccc(S(=O)(=O)NC2CCC2)cc1,2.91%,2.71%,2.91%
COc1cc(NC(=O)c2sc(-c3ccc(Cl)cc3)cc2NC(=O)CN2CC[C@@H](O)C2)ccc1OCCN1CCCC1,23.1%,15.1%,4.88%
O=C(Nc1cc(Cl)ccc1-n1cncn1)C1(c2ccccc2)CC1,2.59%,6.43%,5.68%
